Test results reported in the supplement of paper PMC12494721.
Where a name gives a salt, the structure may show the parent alone.

Columns and labels:
Settings in all cases: 20 µM; incubation time: 27 h, anaerobic, 37 °C;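 for the amine columns active = adjusted P below 0.05 in both replicates with a change the same way and a mean fold change under 0.8 or over 1.25; inactive = the rest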
[1] = tested on: Clostridium sporogenes DSM 1664; assay: growth (OD595) fold change vs plate DMSO controls (fold change (ratio)); higher = more growth
How it was run: (§1)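 Growth is the fold change relative to the median of plate DMSO controls. Readings came from anaerobic mGAM cultures in 96-well plates grown for 27 h at 37 °C and read at 595 nm. They were blank-subtracted, corrected for compound background with 20 µM compound solutions in water, and converted to OD with a calibration factor of 5. Values are means of 2 biological replicates, and fold changes above 1.5 were set to NA.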

Escherichia coli IAI1 [2] = assay: as above
How it was run: as §1

[3] = tested on: Klebsiella aerogenes DSM 30053; assay: as above
How it was run: as §1

[4] = tested on: Ruminococcus gnavus DSM 108212; assay: as above
How it was run: as §1

[5] = tested on: Klebsiella aerogenes DSM 30053; assay: fold change of Histamine concentration vs plate DMSO controls (fold change (ratio)); higher = more amine produced, active = hit call of the paper (significant change in both replicates, either direction)
How it was run: (§2)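 Amines were quantified by LC–triple-quadrupole MS in dynamic MRM mode against external calibration curves, with drift correction within each batch. The samples were whole anaerobic mGAM cultures of four gut bacterial strains, grown for 27 h at 37 °C in 80 µL wells and extracted with cold acetonitrile/methanol with 0.1% formic acid, then centrifuged. Values are reported as fold change over DMSO controls on the same plate. The mean of 2 biological replicates is given.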

[6] = tested on: Clostridium sporogenes DSM 1664; assay: fold change of Tryptamine concentration vs plate DMSO controls (fold change (ratio)); higher = more amine produced, active = hit call of the paper (significant change in both replicates, either direction)
How it was run: as §2

[7] = tested on: Ruminococcus gnavus DSM 108212; assay: as above
How it was run: as §2

Escherichia coli IAI1 [8] = assay: fold change of Putrescine concentration vs plate DMSO controls (fold change (ratio)); higher = more amine produced, active = hit call of the paper (significant change in both replicates, either direction)
How it was run: as §2

[9] = tested on: Klebsiella aerogenes DSM 30053; assay: as above
How it was run: as §2

Escherichia coli IAI1 [10] = assay: fold change of Cadaverine concentration vs plate DMSO controls (fold change (ratio)); higher = more amine produced, active = hit call of the paper (significant change in both replicates, either direction)
How it was run: as §2

[11] = tested on: Klebsiella aerogenes DSM 30053; assay: as above
How it was run: as §2

[12] = tested on: Ruminococcus gnavus DSM 108212; assay: fold change of 2-Phenylethylamine concentration vs plate DMSO controls (fold change (ratio)); higher = more amine produced, active = hit call of the paper (significant change in both replicates, either direction)
How it was run: as §2

Row | SMILES | growth [1] | growth (Escherichia coli IAI1 [2]) | growth [3] | growth [4] | fold change of Histamine concentration [5] | fold change of Tryptamine concentration [6] | fold change of Tryptamine concentration [7] | fold change of Putrescine concentration (Escherichia coli IAI1 [8]) | fold change of Putrescine concentration [9] | fold change of Cadaverine concentration (Escherichia coli IAI1 [10]) | fold change of Cadaverine concentration [11] | fold change of 2-Phenylethylamine concentration [12]
1 | NC(=O)CN1CCCC1=O [Piracetam] | 1.08 | 0.995 | 0.984 | 1.11 | 1.04 (inactive) | 1.01 (inactive) | 1.02 (inactive) | 1.04 (inactive) | 1.01 (inactive) | 0.997 (inactive) | 0.985 (inactive) | 1.01 (inactive)
2 | C=CC[C@]1(O)CC[C@H]2[C@@H]3CCC4=CC(=O)CCC4=C3C=C[C@@]21C [Altrenogest] | 0.998 | 0.987 | 1.05 | 0.827 | 0.926 (inactive) | 1.02 (inactive) | 1 (inactive) | 1.09 (inactive) | 1.01 (inactive) | 1.42 (inactive) | 1.01 (inactive) | 0.978 (inactive)
3 | C[CH2][Hg][S]c1ccccc1C(=O)[O-].[Na+] [Thimerosal] | 0.878 | 0.91 | 0.707 |  | 0.531 (inactive) | 0.986 (inactive) | 0.487 (active) | 0.936 (inactive) | 0.953 (inactive) | 0.896 (inactive) | 1 (inactive) | 0.496 (inactive)
4 | N#Cc1c[nH]cc1-c1cccc2c1OC(F)(F)O2 | 0.873 | 0.959 | 0.984 | 1.17 | 1.01 (inactive) | 1.03 (inactive) | 0.939 (inactive) | 0.993 (inactive) | 0.977 (inactive) | 1.08 (inactive) | 0.981 (inactive) | 0.972 (inactive)
5 | CN1C[C@H](C(=O)N[C@]2(C)O[C@@]3(O)[C@@H]4CCCN4C(=O)[C@H](Cc4ccccc4)N3C2=O)C[C@@H]2c3cccc4[nH]cc(c34)C[C@H]21 [Dihydroergotamine tartrate] | 1.2 | 1.13 | 1.1 | 0.827 | 0.89 (inactive) | 0.928 (inactive) | 0.982 (inactive) | 1.06 (inactive) | 0.984 (inactive) | 0.966 (inactive) | 1.01 (inactive) | 0.921 (inactive)
6 | CS(=O)(=O)c1ccc(C(=O)C2C(=O)CCCC2=O)c([N+](=O)[O-])c1 | 1.1 | 1.02 | 1 | 1.02 | 1.02 (inactive) | 0.928 (inactive) | 1 (inactive) | 0.929 (inactive) | 0.946 (inactive) | 0.973 (inactive) | 1.08 (inactive) | 0.999 (inactive)
7 | C[C@@H]1[C@@H](c2ccc(Cl)cc2)SC(=O)N1C(=O)NC1CCCCC1 | 1.01 | 1.08 | 1.07 | 1 | 0.918 (inactive) | 0.989 (inactive) | 0.913 (inactive) | 0.955 (inactive) | 1.03 (inactive) | 0.972 (inactive) | 1.02 (inactive) | 0.882 (inactive)
8 | CCOC(=O)c1cncn1[C@H](C)c1ccccc1 [Etomidate] |  | 1.22 | 0.988 | 0.931 | 0.992 (inactive) |  | 1.06 (inactive) | 0.985 (inactive) | 1.07 (inactive) | 0.973 (inactive) | 1.07 (inactive) | 1.19 (inactive)
9 | CN(C)[C@@H]1C(=O)C(C(N)=O)=C(O)[C@@]2(O)C(=O)C3=C(O)c4c(O)ccc(Cl)c4[C@@](C)(O)[C@H]3C[C@@H]12 [Chlortetracycline hydrochloride] | 0.00816 | 0.064 | 0.0706 | 0.431 | 0.0679 (active) | 0.0172 (active) | 0.302 (active) | 0.253 (active) | 0.47 (inactive) | 0.146 (active) | 0.483 (inactive) | 0.271 (active)
10 | O=C1c2ccccc2C(=O)N1SC(Cl)(Cl)Cl | 1.06 | 1 | 0.997 | 0.937 | 1 (inactive) | 0.983 (inactive) | 0.999 (inactive) | 1.05 (inactive) | 1 (inactive) | 0.969 (inactive) | 0.988 (inactive) | 0.999 (inactive)
11 | CNC(=O)ON=C(C)SC | 1.01 | 0.969 | 1 | 0.984 | 1.04 (inactive) | 1.06 (inactive) | 1.06 (inactive) | 1 (inactive) | 0.967 (inactive) | 0.892 (inactive) | 1 (inactive) | 1.09 (inactive)
12 | Oc1ccc(Cl)cc1Cc1cc(Cl)ccc1O | 0.8 | 0.854 | 0.898 | 0.861 | 1.12 (inactive) | 0.557 (inactive) | 0.513 (active) | 1.15 (inactive) | 0.996 (inactive) | 1.66 (active) | 0.986 (inactive) | 0.605 (inactive)
13 | CC[C@H](C)C1O[C@]2(C=C[C@@H]1C)C[C@@H]1C[C@@H](C/C=C(\C)[C@@H](O[C@H]3C[C@H](OC)[C@@H](O[C@H]4C[C@H](OC)[C@H](NC)[C@H](C)O4)[C@H](C)O3)[C@@H](C)/C=C/C=C3\CO[C@@H]4[C@H](O)C(C)=C[C@@H](C(=O)O1)[C@]34O)O2 (some centres not stated) | 0.931 | 1.08 | 1.05 |  | 0.888 (inactive) | 0.823 (inactive) | 0.581 (active) | 1.05 (inactive) | 0.995 (inactive) | 1.02 (inactive) | 0.995 (inactive) | 0.654 (inactive)
